Source: PubChem BioAssay (National Center for Advancing Translational Sciences (NCATS))
An excerpt weighted towards active compounds, which were near 8% of everything screened.
Coupling enz: coupling enzyme interference in Giardia aldolase counter-screen | 290,000 compounds, 0.67% hits | activity change, negative = inhibition, % at 58.2 µM, hits read low | AID 2472 | coupling enzyme system counterscreen, AmpLite Red fluorescence; in the data active = activity change below about -30%
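Coupling enzymes only (glyceraldehyde-3-phosphate) + compound, at 57.5 uM final, 10 min RT; add substrate/coupling/AmpLite Red mix, 20 min RT; fluorescence ex 525/em 598 nm. Actives flag coupling-system interference.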
VP16 counter: counter-screen for ROR gamma inhibitors: Gal4-VP16 reporter | Drosophila S2 Gal4-VP16 UAS-luciferase, luminescence, 20 h | Potency, µM (titrated, usually from 53.6 µM), for inactives: at the top dose activity, negative = inhibition, usual class: inhibitors | 310,000 compounds, 3.5% hits | AID 2546;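 note: Gal4-VP16 expression switched on by copper sulfate through the metallothionein promoter; potency is the fitted concentration of half-maximal effect; nearly all actives have a fitted effect of over 50% in size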
TSHR antagonist: antagonists of human thyroid stimulating hormone receptor. 330,000 compounds, 0.2% hits. TSHR-expressing cells, TSH-stimulated cAMP HTRF, 2 h; active compounds read low. P16473. AID 504810. activity change, negative = inhibition, % at 11.5 µM;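 active = activity change below a set negative limit, meaning inhibition stronger than a set level, cut at about -70% in these data; inconclusive = activity change between two set negative limits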
Target sequence (P16473 whole entry, looked up): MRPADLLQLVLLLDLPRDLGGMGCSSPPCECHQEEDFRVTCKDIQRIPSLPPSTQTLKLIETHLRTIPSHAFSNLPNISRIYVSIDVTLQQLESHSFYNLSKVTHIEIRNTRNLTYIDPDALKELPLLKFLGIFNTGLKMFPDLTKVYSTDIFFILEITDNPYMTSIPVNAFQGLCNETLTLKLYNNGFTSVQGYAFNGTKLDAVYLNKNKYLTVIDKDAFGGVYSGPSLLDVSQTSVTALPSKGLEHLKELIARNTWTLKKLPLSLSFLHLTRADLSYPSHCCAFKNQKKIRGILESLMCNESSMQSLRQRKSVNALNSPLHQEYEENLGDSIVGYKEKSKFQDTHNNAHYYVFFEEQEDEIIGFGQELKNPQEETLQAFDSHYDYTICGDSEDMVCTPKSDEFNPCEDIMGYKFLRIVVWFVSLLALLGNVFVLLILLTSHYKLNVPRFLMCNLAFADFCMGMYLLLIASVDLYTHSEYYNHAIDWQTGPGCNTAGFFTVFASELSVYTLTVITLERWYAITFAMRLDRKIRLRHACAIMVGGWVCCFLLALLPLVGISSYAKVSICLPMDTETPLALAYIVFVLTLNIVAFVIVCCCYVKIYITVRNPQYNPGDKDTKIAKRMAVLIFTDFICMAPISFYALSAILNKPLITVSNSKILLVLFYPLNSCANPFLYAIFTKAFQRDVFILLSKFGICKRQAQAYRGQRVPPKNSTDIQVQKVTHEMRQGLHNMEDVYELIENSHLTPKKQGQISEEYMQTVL
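Antagonism was scored as loss of TSH-driven cAMP in TSHR cells, stimulated with 4nM TSH (EC80) for 2 hours at 37 deg C and detected by homogeneous HTRF competition immunoassay.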
ELG1 DNA repair: blocks ELG1-dependent DNA repair in HEK293T cells | HEK293T ELG1-luciferase reporter, luminescence, 16 h; DNA damage induced by 5-fluorouridine | Potency, µM (titrated, usually from 46.1 µM), without a hit: at the highest dose activity change, negative = inhibition, usual class: inhibitors | 330,000 compounds, 2.3% hits; note: potency is the fitted concentration of half-maximal effect; nearly all actives have a fitted effect of over 55% in size
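In this reporter screen, reduction of luminescence relative to DMSO vehicle indicated activity. Compounds and 5-fluorouridine were added together to 2,000 cells per well, incubated for 16 hr at 37 °C, then developed with ONE-Glo.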
RORgamma inh: ROR gamma (mouse) transcription inhibition. P51450. Drosophila S2 Gal4-RORgamma UAS-luciferase reporter, 20 h. Potency, µM (titrated, usually from 53.6 µM), for inactives: at the highest dose activity change, negative = inhibition, actives largely listed as inhibitors. 310,000 compounds, 5.4% hits; note: potency is the fitted concentration of half-maximal effect; nearly all actives have a fitted effect of over 60% in size
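ROR gamma transcriptional activity was tracked as Gal4-UAS luciferase output in stably transfected Drosophila Schneider cells, with compound added 1 hr before 700 uM copper sulfate induction and a 20 hr ambient-temperature incubation.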
Starred values were filed as active, the others as inactive; u = inconclusive; x = not tested or not shown; [ ] = another dose, or the depositor's remark. Unless noted, calls come from the whole dose curve; as a rule, active = well fitted curve in the direction sought with a large enough effect; inconclusive = small, poorly fitted or top-dose-only effect, or another doubt; inactive = no such curve, though single readings can be large; an effect the other way counts as inactive or inconclusive. % is set by controls: 0 for no effect and ±100 for the full control effect.

SMILES	Coupling enz	VP16 counter	TSHR antagonist	ELG1 DNA repair	RORgamma inh
CC1CCCC(n2c(=S)[nH]c3ccccc3c2=O)C1C (stereo unspecified)	-4.9	0.631µM*	2.9	-3.7%	0.282µM*
Cc1ccsc1/C=N/n1c(C2CCCCC2)n[nH]c1=S	1.7	3.16µM*	-5.5	5.4%	2.51µM*
CCNC(=S)N/N=C/c1ccc(C(=O)O)cc1	6.3	-11.8%	31.0	3.1%	33.3%
Cc1sc2nc(CN(C(=O)c3cccs3)C3CCCC3)[nH]c(=O)c2c1C	1.6	u	8.5	u	11.2µM*
Cc1ccnc(NC(=O)c2cc3cc(F)ccc3s2)c1	-4.9	u	-17.9	u	3.16µM*
Cc1ccc(C(c2c(C)n(C)n(-c3ccccc3)c2=O)c2c(C)n(C)n(-c3ccccc3)c2=O)s1	-2.4	7.08µM*	1.6	23.1µM*	4.47µM*
O=C1c2ccc([N+](=O)[O-])cc2S(=O)(=O)N1Cc1ccccc1	-9.2	u	-24.7	11.2%	-17.0%
Cc1ccccc1C1N(c2nccs2)C(=O)C2CCCN21 (stereo unspecified)	0.8	u	0.4	3.4%	u
Cc1noc(C)c1S(=O)(=O)N1CCC(C(=O)N2CCN(c3ccccc3Cl)CC2)CC1	-0.6	-7.8%	-7.1	u	0.8%
COc1ccc(OC)c(-c2csc(N(Cc3ccco3)C(=O)c3ccco3)n2)c1	-2.5	-2.9%	-34.6	18.3µM*	0.9%
Cc1ccc(OCC(=O)Nc2ccc(S(=O)(=O)N3CCCC3)cc2)cc1	-0.5	-4.9%	0.3	1.8%	-10.4%
O=c1c2ccccc2c(-c2cccc(C(F)(F)F)c2)nn1-c1ccccc1	0.2	-6.0%	-4.9	u	u
O=C(C1=C[C@H](c2ccccc2)C[C@H](OCc2ccc(CO)cc2)O1)N1CCN(Cc2ccccc2)CC1	-1.1	4.1%	-2.7	u	8.3%
Cc1ccc(Nc2cc(C)c3c(O)cccc3n2)cc1C	-36.7*	10µM*	2.5	u	u
COc1ccc(-c2nc3n(c2C)Cc2ccccc2-3)cc1	-0.5	-13.1%	-2.4	u	11.2µM*
CCOC(=O)C/C(=N\Nc1ncnc2ccccc12)c1ccccc1	-4.8	6.31µM*	10.1	7.2%	6.31µM*
CCc1ccc2[nH]c3nc(SCC(=O)NCC4CCCO4)nnc3c2c1 (stereo unspecified)	1.1	1.7%	-15.6	-27.5%	0.8%
Cc1oc(-c2ccoc2)nc1CN(CC1CCC(=O)N1)C(C)C (stereo unspecified)	0.5	-5.5%	5.9	12.1%	-11.4%
O=C(CNC(=O)c1ccc(Cl)cc1)c1ccc(Br)cc1	0.6	19.8%	-2.5	16.9%	23.6%
Cc1ccsc1C(=O)OC(C)C(=O)Nc1ccc(Cl)cn1 (stereo unspecified)	x	x	-15.3	-0.7%	x
C=COCCNC(=S)Nc1ccccc1	-1.1	-6.1%	-14.4	u	-1.1%
O=C(NC(=S)Nc1ccccc1N1CCOCC1)c1cccc([N+](=O)[O-])c1	x	3.98µM*	-8.3	u	1.58µM*
CC(=O)Nc1ccccc1OCC(=O)c1cc(C)n(Cc2cccs2)c1C	7.0	1.26µM*	-41.6	u	-38.0%
O=C(Nc1ccc(OC(F)F)cc1)c1ncc(Cl)c(Cl)c1Cl	2.2	-14.8%	-4.6	-1.9%	5.01µM*
CCOc1ccc(CN(C)C(=O)CNC(=O)c2ccc(Br)o2)cc1OC	0.6	-9.4%	-7.2	-3.7%	12.3%
SMILES	Coupling enz	VP16 counter	TSHR antagonist	ELG1 DNA repair	RORgamma inh
COc1ccccc1CN1CCC2(CC1)CCN(C(=O)c1cc(C(F)(F)F)cc(C(F)(F)F)c1)CC2	3.0	8.9%	x	x	-0.7%
O=C(O)c1nc2cc(Cl)c(Cl)cc2[nH]c1=O	0.5	-2.9%	x	x	-1.1%
COc1ccc(CCNC(=S)NC(=O)c2c(-c3ccccc3Cl)noc2C)cc1OC	2.7	u	-7.8	-15.6%	8.91µM*
O=C(CSc1nnc(SCc2ccc(Cl)cc2)s1)N/N=C/c1c[nH]c2ccccc12	-10.4	8.91µM*	-21.1	-0.5%	11.2µM*
CCOC(=O)Cc1cc(=O)n2[nH]c(C)c(-c3ccc(Cl)cc3)c2n1	9.6	u	0.6	-17.0%	11.2µM*
O=S(=O)(Nc1cc(Sc2cccc3cccnc23)c(O)c2ccccc12)c1ccccc1	-54.9*	2.82µM*	8.6	9.2µM*	1.26µM*
O=C(CCCCCn1c(SCc2ccncc2)nc2ccccc2c1=O)NCc1ccco1	2.4	-0.6%	-15.5	18.4µM*	u
Cn1cccc1-c1cc(C(=O)N/N=C/c2ccccc2Cl)[nH]n1	-3.3	u	-7.8	u	18.9%
Fc1ccc(Br)cc1C1C=C(c2ccc(Br)s2)Nc2ncnn21 (stereo unspecified)	5.6	2.6%[0.365 µM]	-11.1	0.5%	35.5µM*
Nc1ccc2ncccc2c1	-38.6*	-10.8%	3.4	u	-32.3%
CC(=O)OC[C@@H]1O[C@H](CCO/N=C\[C@@H](C)[C@H](OCc2ccccc2)C(C)C)C=C[C@@H]1OC(C)=O	-2.3	-0.8%[10 µM]	x	x	4.7%[10 µM]
COc1ccc(N2CCN(C(=O)C3CCCN(S(=O)(=O)c4ccc(F)cc4)C3)CC2)cc1 (stereo unspecified)	x	-9.1%	8.1	u	-37.7%
Oc1ccc(/C=N\Nc2cc(N3CCOCC3)nc(N3CCOCC3)n2)c(O)c1	-20.0	-1.8%	-9.4	10.3µM*	27.6%
S=C(NCc1ccco1)Nc1ccc(Oc2ccccc2)cc1	2.1	u	-7.0	-8.1%	6.31µM*
CCC1(c2ccc(Cl)cc2)NC(=S)N(c2ccccc2)N1 (stereo unspecified)	3.6	u	-0.7	u	u
CC(C)CN(CC(C)C)C(=O)Nc1cccc([N+](=O)[O-])c1	2.4	3.6%	-2.8	11.6%	2.4%
Cc1ccc(/C=N/NC(=O)C2COc3ccccc3O2)s1 (stereo unspecified)	x	x	14.7	15.9%	x
O=C(Cc1ccc(Cl)c(Cl)c1)NNC(=S)NCC1CCCO1 (stereo unspecified)	x	-14.1%	10.7	-14.6%	u
O=C(CCCCCn1c(=O)[nH]c2ccccc2c1=O)N1CCN(Cc2ccc3c(c2)OCO3)CC1	0.0	-13.1%	-0.1	18.4µM*	30.5%
COc1ccc(C)cc1S(=O)(=O)N(C)CC(=O)Nc1ccc2c(c1)OCO2	-0.5	-4.1%	-7.4	-12.1%	-28.8%
CCC(CO)Oc1cc(NCc2ccccc2C(F)(F)F)c2ncn(C(C)C)c2c1 (stereo unspecified)	x	x	6.6	23.1µM*	x
CC[N+]1(C)[C@@H]2CC[C@H]1CC(OC(=O)[C@H]1CC[C@@](C(=O)OC3C[C@H]4CC[C@@H](C3)[N+]4(C)CC)(c3ccccc3)c3ccccc31)C2 (stereo partly specified)	-1.4	-0.6%[17 µM]	x	x	-30.0%[16.9 µM]
O=C(O)c1ccc2c(=O)n(-c3ccccc3F)c(=S)[nH]c2c1	5.7	3.6%	-0.3	-3.3%	-19.3%
Cc1cccc(N2C(=O)CC(Sc3ccccc3C(=O)O)C2=O)c1 (stereo unspecified)	0.9	5.01µM*	-12.1	21.8%	u
